Data on 68 sequences can be found in PubChem BioAssay AID1508600 (Functional Genomics Laboratory (NCATS/FGL), 2020).

In all, about 53,000 sequences went through this assay and about 3,700 (7%) were called active. Shown is part of a subset that was picked to be rich in actives. Values without a mark were called inactive.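 Rule for the calls: active = gene knockdowns whose robust z-score for IL-1 alpha signal is at least 2 or at most -2, so actives lie on both sides; inactive = the rest.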

A short description of the assay: Components of the Cytosolic LPS Sensing Pathway: Gene Identification via Genome-wide siRNA Screen.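 Note: robust z of the log signal after scaling to non-targeting control siRNA wells of the plate.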 The note with it: RAW264.7 macrophages, IL-1a HTRF, actives lie on both sides, screened at 100 nM (by protocol), cells primed 5 h with Pam3CSK4 first. The essentials: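 Knockdown: 100 nM siRNA, 48h, RAW264.7. Stimulation: Pam3CSK4 5 h, then LipidA via TransIT-TKO 24 h. Output: supernatant IL-1a HTRF, negative-control-normalized, log robust z-score; viability by CellTiter-Glo.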
(Time-resolved FRET reads energy transfer from a long-lived donor to a nearby acceptor.)
On to GGGUCUCCGAAACUACUUATT against Tmem144, for which the z-score is 0.00626.
Under “CGAGAUGAAAUAUACAGAUTT against Trat1” stands 1.12; under CCAAGAUUCUCCUGAAUUATT against Plod2, -0.183; under GGAAAUAGACACCAAGAGCTT against Mau2, -1.64.
Under GGGCUCUAGCUAAAAACGATT against Med10 stands 1.23; under CCUUGUUCAAAAAGAUGGCTT against Serpina1f, -2.08 (active); under GGAGAUGCUCAUUUUGAUUTT against Mmp8, 1.76.
In the case of GGUUGUAUUGGAUAUCAAGTT against Ceacam2, the z-score was 0.953.
On to GCAGUACGCUGCAUUUAAATT against Mtrf1l, for which the z-score was 0.551.
Under GGAAACAAGAAGAACGAUGTT against Camk2a stands 1.47; under GAUUGUCACCACCUUAAGATT against Chchd5, -0.964; under GGAAAAUGGCAGAAAUGAATT against Vps26a, -1.97.
Under GGCAUUCUGAAAACAACUCTT against Hvcn1 stands 2.02 (active); under GGAUAAGAAGCGAUUUGAATT against Rcn2, -0.294.
Under GACACUGUCAAAUUAUGGATT against Vmn1r74 stands -0.581.
In the case of GGUGGAGUGAUACGAAGAGTT against Radx, the z-score was 1.21.
Under CCCAGAACACCGUAUACUUTT against Itga3 stands 3.95 (active).
Under GGUGAAGGUACGAGUAAGATT against Prkra stands -0.809; under GGAACUUAUAUCUGCGCCATT against Gprin3, 0.868; under GGAUGGAAUGCAGAAACGATT against Pcp2, -0.061.
Under CCUGUGAAUACUUUCACUCTT against Bok stands 0.115.
For CGAUCGAAUCCUUAAGUACTT against Ttll1, the z-score is -0.0193.
Under GCCCGUAUAGGUAUUGGUCTT against Mpg stands 2.06 (active).
Under GGUCUUCAGCACCUUUGAATT against Ccl2 stands -0.903; under GGCAGCACCAUCGUCUAAUTT against 4930432E11Rik, 0.622; under GAAGAGGGCACCUAGUUUCTT against Cox7b, 0.249.
Under GGCCGUUCAUUUCCUCAUCTT against Galr2 stands -0.359.
For GGCCCAGCAUGCAAGUUAUTT against Sh2d2a, the z-score is 2.17 (active).
Take GGACUAUCCAGGAAUCGUGTT against Ergic3: the z-score is 0.713.
As to GGAGCUGGUGUUGAGUGAGTT against Slfnl1, the z-score is -1.81.
Under GGAUCAAUGAUACAACUGATT against Il1r1 stands -0.976.
For GGAGUAUUAUGAAGUGUUGTT against Aip, the z-score is 0.108.
As for “CCAGUUGACAGGUUUGAUCTT against Habp4”, the z-score is -0.255.
CCUCUCAGAUGGUAUAUAATT against Olfr520: the z-score was -2.14 (active).
Under CCAAGAUACCUUUUUUGAGTT against Paox stands 0.455.
Under GGUUUCGUUGUUCUUGUUGTT against Ttc33 stands 0.55; under CCCGUAUGGAUGUGGUAACTT against Tmem239, -1.39.
Under CGUUGCAGUCUAAGCUUGUTT against Rabac1 stands 4.44 (active); under CCAUUCGAUACCUCGUGCATT against Dhps, -0.249.
With GGAGUAAAUUGAGAAACCATT against Acsm5, the z-score is -0.149.
Consider GCAUUAGUCAUUGUUAACGTT against Hsd17b4, for which the z-score is 0.653.
Consider GCUCACUGCUACAAAUACCTT against Prss2, for which the z-score is -1.82.
As for GCAAAUGUCUCGGAAAGAATT against Cdk11b, the z-score is -2.18 (active).
Under GGUCCAGUGAAAUAAUAUCTT against Orc3 stands 0.774.
Under GGCAAUGCACUUAUAACUCTT against Olfr118 stands 0.389; under “GCAGAAGUCGAGCUAUGUUTT against Zfp365”, -1.21; under CGAUUUGCAGCCCUCAUGATT against Inka1, -2.27 (active).
Under GGCAGGUGAAUGUGGUAGATT against Btbd17 stands 0.165.
As to GCAUUCAUCAAAUUUACAGTT against Prrg4, the z-score is -0.67.
Under GGACAGAUAGGAUUAGAGATT against Igfbp5 stands 0.215; under “GGCAAGCUGAAGAUGAACATT against Ntn1”, -1.14.
GGAAAUCGAGGACUUAUACTT against Wnk4: the z-score is 3.54 (active).
Take GGAGACAUUGCUAUAUAUGTT against Hmgcs1: the z-score is -0.207.
Under “GGGAAUUGAUGAAAGCUCUTT against Gigyf2” stands -0.369; under GGAACUGAUCUGGAAGAAUTT against Sord, -0.392; under GCUGGGUUAUGAGAUUUCUTT against Tns2, 2.26 (active).
Under GGAAGAAACUGGAAAGAUUTT against Ankrd23 stands -1.01; under GGAGCUGGUGGAUCUGAAGTT against Ubfd1, 1.26.
Under GGCAAUUCGAAUUUUGGUUTT against Rtraf stands 0.891; under GGUGAAGAUUGACAAGAAATT against Spout1, 0.254.
For GCAUCUACUAUCCAAGUGATT against Alox8, the z-score is 2 (active).
Under CCCAGGUGUAUUUUACAUATT against D10Wsu102e stands -0.00657; under GGAAGUAUUUCACAUGUGATT against Dctn1, -0.299; under GGGUUUCAACCGUCACCUGTT against Pygl, -1.89.
Take CGUGGAUGAGAACUAACCUTT against Rpl31: the z-score was 1.24.
GGCUUGAAUCACCAACCAGTT against Sgcz: the z-score is 0.224.
Under “GGUCUUCAUGAAAACCCUCTT against Polr2d” stands -0.967; under GGUGGUCUGAGAAAUACUCTT against Czib, 2.06 (active).
